Reference: PubChem BioAssay (NCI)
About 83,000 compounds went through this panel and 20% of them were active in at least one assay; those are over-represented in the sample as a whole.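 Each cell line was grown in a 96-well plate and treated with one concentration of compound for 48 hours. Values below 10 were considered active.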 Unmarked numbers belong to inactive results. Calls of active or inactive are those of the source.

These compounds were tested on HL-60(TB) leukemia (assay: NCI-60 one-dose screen, 48 h (100 = growth as untreated, 0 = no growth, -100 = all killed)). Conditions: 10 µM unless noted.

Structure (SMILES) | growth
N=C1CCC(=N)c2c1c(O)c1ccccc1c2O | 129%
C=CN(C(=O)N1CCN(c2cc3c(cc2F)c(=O)c(C(=O)O)cn3C2CC2)CC1)c1nc(-c2ccc(C)cc2)cs1 | -27.2% (active)
Cc1nccc2c3ccc(OCc4cn(Cc5ccc(Br)cc5)nn4)cc3n(CCCc3ccccc3)c12 | 89%
COc1ccc(-c2cc(-c3cccnc3)nc3sc(C(=O)Nc4ccccc4)c(N)c23)cc1OC | 60.2%
O=C(CSc1ccc(Cl)cc1)Nc1ccc(-c2nc3ccccc3s2)c(Cl)c1 | 63.4%
Nc1cc(-c2ccc(Cl)cc2)nn1-c1nc(-c2ccc(Br)cc2)cs1 | 96.3%
CCCCCCCCCCCCCC[N+](C)(C)CCCCCCCCCCCCCC | 46.6%
N#C/C(=C\N1C(=O)/C(=C/c2cccc([N+](=O)[O-])c2)SC1=S)c1nc2ccccc2s1 | 94.5%
COc1cc(-c2cc(/C=C3\C(=O)Nc4ccc(Cl)cc43)[nH]n2)cc(OC)c1OC | -26% (active)
C=C[C@@H]1C[C@H](O)Cc2cc(F)ccc2N1 | -2.59% (active)
Brc1ccc(-c2nn(-c3ccccc3)cc2-c2nn[nH]n2)s1 | 103%
Cc1ccc(N)c(O)c1 | 128%
CCN=c1cc2sc3cc(NCC)c(C)cc3nc-2cc1C | 2.7% (active)
CCN(Cc1ccc(CN(CC)C(=O)C(Cl)(Cl)Cl)cc1)C(=O)C(Cl)(Cl)Cl | 6.38% (active)
Brc1ccc(SCN(CSc2ccc(Br)cc2)Cc2ccccc2)cc1 | 40.3%
CC(Br)C(O)c1cc2c(cc1Br)OCO2 (stereo not given) | 105%
Cc1nc2ccccc2c(/C=C/c2ccc(Cl)cc2)c1C(=O)/C=C/c1cccs1 | 59.5%
Cc1ccc(-c2nnc(SCc3nc(N)nc(Nc4ccccc4F)n3)n2-c2ccccc2)cc1 | -21.3% (active)
CN(C)S(=O)(=O)c1ccc(S(=O)(=O)Nc2cccc(Cl)c2N2CCCCC2)cc1 | 76.7%
O=C(O)c1cccc(S(=O)(=O)c2ccccc2)c1 | 92%

Structure (SMILES) | growth
Nc1ccc(S(=O)(=O)Nc2ccnn2-c2ccccc2)cc1 | 102%
Cc1ncc(-c2ccnc(Nc3ccc(S(C)(=O)=O)cc3)n2)n1C(C)C | -43.2% (active)
CC(=O)[C@H]1CC[C@H]2[C@@H]3CCC4=CC(=O)C=C[C@]4(C)[C@H]3CC[C@]12C | 90.9%
Nc1nc(N)c(N=Nc2ccc(C(=O)O)cc2)c(N)n1 | 90%
CN1CCN(CC(=O)N2c3cccc4cccc(c34)N(C(=O)CN3CCN(C)CC3)C2c2cn(-c3ccccc3)nc2-c2cccc([N+](=O)[O-])c2)CC1 | -60% (active)
COc1cc(-c2nc(N3CCN(C)CC3)c3ccccc3n2)cc(OC)c1OC | 67%
COc1ccc(Nc2c3c4c(cccc4[nH]c2=O)C(=O)c2ccccc2-3)cc1 | -60.4% (active)
O=C1c2ccccc2OC=C(c2ccccc2)N1CCCCN1CCCCC1 | 58.1%
C#Cc1ccc(-n2c(/C=C/c3cc(OC)c(OC)c(OC)c3)nc3ncccc3c2=O)cc1 | 26.5%
C=C(C)[C@@H]1CC[C@]2(C(=O)NCCCN(CCC#N)CCC#N)CC[C@]3(C)[C@H](CC[C@@H]4[C@@]5(C)CCC(=O)C(C)(C)[C@@H]5CC[C@]43C)[C@@H]12 | 100%
Fc1ccc(-c2nc(-c3nc4ncccc4[nH]3)cc3c2[nH]c2ccccc23)cc1F | 86.4%
CCc1ccc(C2=NN(c3ccc(S(C)(=O)=O)cc3)C(=O)CC2)cc1 | 6.73% (active)
Nc1nc(-c2ccccc2Cl)cc(-c2ccc(Cl)cc2Cl)n1 | 51.4%
Cc1cc(=O)oc2cc(OCCn3c(C)nn(-c4ccc(Cl)cc4)c3=O)ccc12 | -5.7% (active)
CCCCNc1ccc(-c2ccc(NCCCC)cc2)cc1 | 45.4%
CCN(CC)c1ccc(/C=N/NC(=O)c2ccccc2Nc2ccnc(C(F)(F)F)c2)c(O)c1 | 60%
CCCCCCNC(=O)Oc1ccc(/C(=C(/CC)Cc2ccccc2)c2ccc(OCCN3CCCCC3)cc2)cc1 | 75.1%
CC/C(=C\c1ccc(N(C)C)cc1)c1ccncc1 | 29.5%
CC(C)(Sc1cc(C(C)(C)C)c(O)c(C(C)(C)C)c1)Sc1cc(C(C)(C)C)c(OC(=O)CCC(=O)O)c(C(C)(C)C)c1 | 56.1%
Cc1cc(Nc2nc(N[C@@H](C)c3ncc(F)cn3)ncc2Cl)n[nH]1 | 54.2%
